Source: PubChem (Sanford-Burnham Center for Chemical Genomics)
TWEAK-Fn14 inh: inhibitors of TWEAK-Fn14 signaling, primary screen, luciferase reporter cells, uHTS; TWEAK-stimulated Fn14 reporter cells, luciferase luminescence, 8 h; inhibition, % at 10 µM; 360,000 compounds, 2% hits; in the data active = inhibition above about 50%
KKLEB tox: cytotoxicity in KKLEB CF airway cells, primary screen, cytotoxicity control for CF NF-kB inhibitor project, cell-based, uHTS, fluorescence assay plates; KKLEB CF airway cells viability, ATPlite luminescence, overnight; stronger effect = lower value; cells stimulated with P. aeruginosa culture filtrate; activity change (cytotoxicity), % at 5 µM; 360,000 compounds, 0.36% hits; AID 602141, 2011;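 active = corrected activity change at or below -50% at 5 µM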
TROY NFkB inh: inhibitors of TROY-driven NF-kB signaling, primary screen, Q293 LMP1-TROYcd cells, NF-kB luciferase, uHTS; Q293 LMP1-TROYcd NF-kB luciferase reporter, 4 h; inhibition, % at 10 µM; 360,000 compounds, 0.98% hits;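 active = compounds whose plate-normalised and pattern-corrected inhibition of the luciferase reporter signal at the single screening dose is 50% or more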
CF NFkB block: inhibitors of PAF-induced NF-kB signaling, primary screen, cell-based, GFP fluorescence, uHTS; KKLEB NF-kB-GFP reporter, GFP fluorescence overnight; inhibition, % at 5 µM; 360,000 compounds, 0.86% hits;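 active = at least 50% inhibition at 5 µM, scaled per plate between neutral and stimulator controls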;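 also: PAF is a Pseudomonas aeruginosa culture filtrate used as stimulus; plate controls were PAF-stimulated DMSO wells for no effect and unstimulated DMSO wells for full effect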
HIF-2a block: HIF-2a reporter inhibitors, primary screen, luminescence, 786-0 RCC cells | inhibition, % at 18.8 µM | 786-0 RCC cells HIF-2a reporter, luciferase luminescence, overnight | 360,000 compounds, 0.72% hits;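 active = inhibition of the luminescence signal of 40% or more relative to plate controls, in a single-dose primary screen at 18.75 µM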
Peg3 prom inh: Peg3 promoter-driven luciferase inhibitors, primary screen, cell-based, HeLa, luciferase luminescence; inhibition, % at 20 µM; HeLa PEG-Prom luciferase reporter, overnight; 360,000 compounds, 1.7% hits;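 active = inhibition of at least 50% at 20 µM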
Starred values were filed as active, the others as inactive; . = no result shown. This is a sample that favours compounds with a hit; in the whole collection about 4% have one here.

SMILES | TWEAK-Fn14 inh | KKLEB tox | TROY NFkB inh | CF NFkB block | HIF-2a block | Peg3 prom inh
C#CCOCCOCCOCCNc1nc(N2CCN(C(=O)CCCCCCCCCCNC(=O)Cn3cc(C[C@@H](C)O)nn3)CC2)nc(N2CCN(C(=O)CCCCCCCCCCNC(=O)[C@H](CCCCN)n3cc(C[C@@H](C)CC)nn3)CC2)n1 | 26 | -23 | 38 | 10 | 4 | 99*
O[C@H]1CN(CC2CCCCC2)[C@@H](c2ccc(Cl)cc2)C[C@@H]1n1cc(C2CC2)nn1 | 30 | 16 | 52* | 10 | -29 | 3
Cc1cccc(Cn2nc(C(C)(C)C)cc2C(=O)Nc2ccc(F)cc2)c1 | 26 | -10 | 58* | 23 | -29 | 33
CCC(C)(C)C1CCC2(CC1)NC(=O)N(CC(=O)NCCc1ccc(OC)c(OC)c1)C2=O (centres undefined) | -1 | -2 | 6 | 12 | 12 | 8
CC(=O)N1CC=CC1(CC(C)C)C(=O)NCCN1CCOCC1 (centres undefined) | 83* | 10 | -49 | -15 | -114 | -86
O=c1cc(-c2ccncc2)oc2c1ccc1ccccc12 | 22 | -12 | -20 | -13 | -13 | 80*
Cn1ncc2c(Nc3ccc(Br)cc3)nc(Nc3ccc(Br)cc3)nc21 | 53* | -19 | 29 | 8 | -6 | 25
NC1=NC[C@H](c2ccccc2)N1CCc1cc(C(F)(F)F)cc(C(F)(F)F)c1 | 12 | 0 | -14 | -4 | 9 | 98*
COc1ccc(-c2nc3ccccc3[nH]2)cc1 | 66* | -18 | 36 | -10 | -40 | -21
CCNC(=O)COc1ccc(/C=C2\COc3ccccc3C2=O)cc1OC | 46 | 4 | 32 | 11 | 17 | 71*
CC1=C(C(=O)N(C)C)CC(CC(=O)NCCc2ccccn2)C(=O)N1Cc1ccc(F)cc1 (centres undefined) | -1 | 3 | 3 | -8 | -2 | -25
CCCCC1C(=O)CC[C@H]2[C@@H]1CC(=O)[C@@H]2C/C=C\CCCC(=O)O (some centres undefined) | 18 | -100* | -2 | 20 | 4 | -10
CC(=O)Oc1ccccc1N(C(C)=O)S(=O)(=O)c1ccc2ccccc2c1 | 6 | 20 | -6 | 2 | -16 | -17
O=C(OC(c1ccccc1)c1nccc2ccccc12)c1cccc([N+](=O)[O-])c1 (centres undefined) | -12 | 4 | 21 | -23 | -148 | -115
CCC(CO)N=CC1=C(O)CC(c2ccccc2)CC1=O (centres undefined) | 17 | -1 | 12 | -2 | 15 | 9
CCN(CC)c1ccc(/C=c2\sc3nc4ccccc4n3c2=O)c(O)c1 | 67* | -5 | 54* | -4 | -37 | 7
COc1ccc(Oc2c(Cl)cnn(-c3ccc(C)cc3)c2=O)cc1 | 5 | 0 | -47 | -4 | -5 | 7
O=C(CSc1ncnc2[nH]ncc12)Nc1nc(-c2ccc(F)c(F)c2)cs1 | 78* | 12 | 39 | 6 | -38 | 43
COc1ccc(OC2CCN(S(=O)(=O)c3ccc(C(C)=O)cc3)CC2)cc1 | -9 | 10 | 11 | -1 | 6 | -2
O=C(NC1CCCCCCC1)c1cc(COc2ccc3ncccc3c2)on1 | 52* | -16 | 31 | 13 | 16 | -10
CN1C(=O)C(CC(=O)NCCc2ccccc2)N(NC(=O)c2ccc(Cl)cc2)C1=S (centres undefined) | 21 | -14 | -12 | 16 | 21 | 2
Cc1ccc2nc(Cl)c3nnnn3c2c1 | -16 | -20 | 84* | 71* | -5 | 111*
CCN(C(=O)COC(=O)c1cccs1)c1c(N)n(Cc2ccccc2)c(=O)[nH]c1=O | 10 | 4 | -11 | 4 | 16 | 11
Cc1cccc(C(=O)N[C@H](C(=O)Nc2ncc(C)s2)C(C)C)c1 | 24 | -34 | -1 | 42 | -3 | 60*
Cc1oc(=O)c(NC(=O)c2ccccc2)cc1C(N)=O | -19 | -3 | 1 | 5 | 4 | 2
SMILES | TWEAK-Fn14 inh | KKLEB tox | TROY NFkB inh | CF NFkB block | HIF-2a block | Peg3 prom inh
CCOc1ccc(C(Nc2cccnc2)c2cc(Cl)c3cccnc3c2O)cc1 (centres undefined) | -14 | -9 | 2 | 5 | 27 | 46
Cc1[nH]nc(-c2cccnc2)c1N=NN(C)C | 22 | -16 | 33 | 5 | 29 | 71*
O=C(Nc1cccc(NC(=O)c2cccnc2)c1)c1ccccc1 | -17 | -2 | -1 | 7 | -8 | -1
O=C(c1cc(COc2cccc3cnccc23)on1)N1CCC(c2ccccc2Cl)C1 (centres undefined) | 48 | -11 | 54* | 28 | 7 | 4
C=C1C(=O)O[C@H]2[C@H]1[C@H](OC(=O)/C(C)=C\C)C[C@]1(CO1)[C@@H]1[C@H](OC(C)=O)C=C(C)[C@]21O | 16 | 15 | 11 | -2 | 4 | 14
COC(=O)c1ccc(C(=O)OC)c(NC(=O)N2c3ccccc3Sc3ccccc32)c1 | -34 | -54* | 0 | 54* | 12 | 16
Cc1ccc2nc(N(CCCN(C)C)C(=O)c3sc4ccccc4c3Cl)sc2c1 | 73* | -15 | 50* | 16 | -13 | -81
COc1ccc(CCNC(=O)Nc2nc(C(N)Cc3ccccc3)cs2)cc1OC (centres undefined) | 5 | -2 | 20 | -8 | 12 | 17
COc1ccc(/C=N/Nc2ncnc(Cl)c2N)cc1OC | 2 | -5 | 1 | -5 | -35 | -45
O=C1C=C(Nc2ccc(Cl)cc2)CC(c2ccco2)C1 (centres undefined) | 56* | 12 | . | -2 | 7 | 5
CN1CCN(NC(=O)c2ccc(Cl)c(S(=O)(=O)Nc3ccc(Cl)cc3)c2)CC1 | -11 | 2 | -26 | 5 | 13 | -1
COc1ccccc1C(=O)Oc1cc(N)n(S(=O)(=O)c2ccccc2)n1 | 4 | -4 | 19 | -1 | 16 | -9
CCc1ccc(-c2nc(CS(=O)CC(=O)NCCCN3CCC(C)CC3)c(C)o2)cc1 (centres undefined) | -11 | 1 | -9 | 4 | -21 | -12
CSCCC(NC(=O)c1ccc(Cl)cc1Cl)C(=O)NCC(c1cccs1)N(C)C (centres undefined) | 2 | -5 | 7 | 10 | -3 | 1
CCNC(=S)NNC(=O)c1cc(-c2ccc(OCC)cc2)nc2ccccc12 | 52* | -51* | -3 | -5 | -15 | -28
COc1ccc(C(=O)N(C)C(C)c2nccs2)cc1OC1CCN(C(C)=O)CC1 (centres undefined) | 4 | 0 | 5 | -13 | 9 | -8
